The panel holds about 83,000 compounds, 20% with a hit somewhere; the sample as a whole holds those more often.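 Percent growth is the endpoint: 0 to 100 indicates growth inhibition (40 means 60% inhibition), 0 means no net growth, and negative values indicate cell death.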 Values without a mark were called inactive. Calls of active or inactive are those of the source. The calls were made as follows: active = growth percent below 10; inactive = the rest.

In PubChem BioAssay (NCI) one finds growth data, which are given here for eight compounds.

Common to all, as to assay: NCI-60 one-dose screen, 48 h (100 = growth as untreated, 0 = no growth, -100 = all killed)
For one test, the system named is NCI-H23 lung. The settings on record: 10 µM unless noted.
A further test deals with NCI-H226 lung. The settings on record: 10 µM unless noted.
The subject of a further test is NCI-H322M lung. The note with it: 10 µM unless noted.
The next test relates to HOP-62 NSCLC. The settings on record: 10 µM unless noted.
Another test relates to NCI-H460 lung. The settings on record: 10 µM unless noted.
The subject of a further test is HOP-92 NSCLC. The note with it: 10 µM unless noted.
A further test deals with NCI-H522 lung. The settings on record: 10 µM unless noted.
A further test deals with A549/ATCC NSCLC. The settings on record: 10 µM unless noted.
The next test deals with 786-0 renal. The settings on record: 10 µM unless noted.
The test system of another test is COLO 205 colon. The note with it: 10 µM unless noted.
A further test deals with DU-145 prostate. The note with it: 10 µM unless noted.
Another test has as its system K-562 leukemia. The settings on record: 10 µM unless noted.
The next test concerns MALME-3M melanoma. The note with it: 10 µM unless noted.
The next test relates to MDA-MB-231 breast. The note with it: 10 µM unless noted.
The subject of another test is RXF 393 renal. The settings on record: 10 µM unless noted.
A further test relates to SF-268 CNS. The note with it: 10 µM unless noted.
A further test deals with SF-295 CNS. The settings on record: 10 µM unless noted.
The subject of another test is SF-539 CNS. The settings on record: 10 µM unless noted.
In another test the test system is M14 melanoma. The note with it: 10 µM unless noted.
Another test has as its system UACC-257 melanoma. The settings on record: 10 µM.

On to `Nc1cc2c(cc1N)-c1cc(N)c(N)cc1C2`, for which the growth is 95% with NCI-H23 lung; 98% in the test with NCI-H226 lung; 102% in the test on NCI-H322M lung; 95.5% with HOP-62 NSCLC; 105% in the test with NCI-H460 lung; 86.7% in the test with HOP-92 NSCLC. Moreover, the growth in the test with NCI-H522 lung was 88.3%; with A549/ATCC NSCLC it was 97.9%; with 786-0 renal, 100%; with COLO 205 colon, 116%; with DU-145 prostate, 118%; in the test on K-562 leukemia, 107%. Besides, the growth was 102% in the test on MALME-3M melanoma; 83.8% in the test on MDA-MB-231 breast; 107% in the test with RXF 393 renal; 91.4% with SF-268 CNS; 113% with SF-295 CNS; 103% in the test with SF-539 CNS. In addition, the growth with M14 melanoma was 101%.
With `COC1=CC(c2ccc[nH]2)=N/C1=C\c1[nH]c(C)c(CCCn2cc(CCCCCCCCC[C@@H]3Cc4cc(O)ccc4C4CC[C@]5(C)[C@@H](O)CC[C@H]5C43)nn2)c1C` (stereo partly specified), the growth in the test with NCI-H23 lung was 49.9%; in the test with NCI-H226 lung, 68.2%; in the test with NCI-H322M lung it was 44.6%; in the test on HOP-62 NSCLC, 60.3%; in the test on NCI-H460 lung it was 37.3%; in the test with HOP-92 NSCLC, 25.8%. The growth in the test with NCI-H522 lung was 24.5%; in the test with A549/ATCC NSCLC, 48.3%; in the test with 786-0 renal, 63.9%; with COLO 205 colon, 35.8%; with DU-145 prostate it was 33.3%; with K-562 leukemia, 28%. Also, the growth was 137% in the test on MALME-3M melanoma; -12.8% (active) with MDA-MB-231 breast; 28.1% with RXF 393 renal; 58.2% in the test with SF-268 CNS; 65.2% in the test with SF-295 CNS; 59.1% in the test with SF-539 CNS. Moreover, the growth in the test with UACC-257 melanoma is 98.5%; in the test on M14 melanoma, 74%.
As to `C=C1C(=O)O[C@H]2[C@H]1CC/C(Cn1cc(-c3ccccc3C(F)(F)F)nn1)=C\CC[C@@]1(C)O[C@@H]21`, the growth with NCI-H23 lung is 7.85% (active); in the test with NCI-H226 lung, -45.6% (active); in the test on NCI-H322M lung, 81.6%; in the test with HOP-62 NSCLC, 37.3%; in the test with NCI-H460 lung it was 49.1%; with HOP-92 NSCLC it was -70.4% (active). Besides, the growth was -82.5% (active) with NCI-H522 lung; 42.9% in the test with A549/ATCC NSCLC; -81.2% (active) with 786-0 renal; -78.8% (active) with COLO 205 colon; -95.4% (active) with DU-145 prostate; -13% (active) in the test with K-562 leukemia. The growth in the test with MALME-3M melanoma was -59.3% (active); with MDA-MB-231 breast it was -33.4% (active); in the test with RXF 393 renal, -72.3% (active); with SF-268 CNS it was -4.71% (active); in the test on SF-295 CNS, 58.8%; in the test with SF-539 CNS, -74.9% (active). Further, the growth with M14 melanoma was -79.1% (active).
Regarding `COc1cc(-c2csc(NC(=O)Nc3ccc(Cl)cc3Cl)n2)cc(OC)c1OC`, the growth in the test with NCI-H23 lung is 42.7%; in the test on NCI-H226 lung it was 43.8%; in the test with NCI-H322M lung, 30.8%; with HOP-62 NSCLC it was 38.7%; in the test with NCI-H460 lung it was 10.3%; with HOP-92 NSCLC, 44%. Also, the growth is 21.4% in the test with NCI-H522 lung; 25.5% in the test on A549/ATCC NSCLC; 33% in the test with 786-0 renal; 36.5% in the test with COLO 205 colon; 46.6% in the test with DU-145 prostate; 15.8% in the test with K-562 leukemia. Also, the growth is 45% with MALME-3M melanoma; 54.7% in the test with MDA-MB-231 breast; 49.9% with RXF 393 renal; 33.6% in the test on SF-268 CNS; 19.2% in the test with SF-295 CNS; 29.4% with SF-539 CNS. Besides, in the test with M14 melanoma, the growth was 34.9%.
For the compound `Cc1nc(Nc2cccnc2)sc1C(=O)/C=C/c1ccc(Cl)cc1`, the growth with NCI-H23 lung was 92.8%; in the test on NCI-H226 lung, 62.5%; in the test with NCI-H322M lung, 32.1%; in the test on HOP-62 NSCLC it was 15.6%; with NCI-H460 lung, 70.6%; in the test on HOP-92 NSCLC it was 92%. Also, the growth was 44.7% with NCI-H522 lung; 26.5% with A549/ATCC NSCLC; 12.3% in the test on 786-0 renal; 43.8% in the test on COLO 205 colon; 17.6% in the test on DU-145 prostate; 7.88% (active) in the test with K-562 leukemia. For the same compound, the growth in the test on MALME-3M melanoma is 89.7%; in the test on MDA-MB-231 breast, 73.9%; with RXF 393 renal, 16.2%; with SF-268 CNS, 46.7%; with SF-295 CNS, 42.8%; with SF-539 CNS, -14.5% (active). Also, the growth in the test with UACC-257 melanoma is 73.7%; with M14 melanoma, 38.2%.
On to `O=C(c1ccncc1)N1N=C(c2ccc(Cl)cc2)CC1c1c[nH]c2ccccc12` (stereo unspecified), for which the growth in the test on NCI-H23 lung was 85.9%; with NCI-H226 lung, 82.7%; with NCI-H322M lung, 96.3%; with HOP-62 NSCLC, 75.1%; with NCI-H460 lung it was 96.8%; in the test on HOP-92 NSCLC it was 94.7%. For the same compound, the growth in the test with NCI-H522 lung was 80.8%; with A549/ATCC NSCLC, 95%; with 786-0 renal, 104%; in the test with COLO 205 colon it was 97.9%; with DU-145 prostate, 102%; in the test with K-562 leukemia, 88.3%. Besides, the growth with MALME-3M melanoma is 96.7%; in the test on MDA-MB-231 breast it was 71.3%; in the test with RXF 393 renal it was 112%; in the test with SF-268 CNS, 94.2%; in the test with SF-295 CNS, 97%; in the test with SF-539 CNS it was 97%. The growth in the test with UACC-257 melanoma was 95.9%; with M14 melanoma, 95.3%.
Take `O=C1C2=C(C(=O)c3c(O)ccc(O)c31)N(c1cccnc1)Cc1ccccc1O2`: the growth with NCI-H23 lung was -5.92% (active); in the test on NCI-H226 lung it was 19.2%; in the test with NCI-H322M lung, 23.9%; with HOP-62 NSCLC, -3.72% (active); with NCI-H460 lung, 7.48% (active); in the test on HOP-92 NSCLC, -89.9% (active). The growth with NCI-H522 lung is -77.9% (active); in the test with A549/ATCC NSCLC it was 31.6%; in the test on 786-0 renal it was -86.7% (active); with COLO 205 colon, -60.9% (active); in the test with DU-145 prostate, -96.6% (active); in the test on K-562 leukemia, -9.44% (active). Also, the growth in the test on MALME-3M melanoma was -80.5% (active); with MDA-MB-231 breast it was -68.9% (active); in the test on RXF 393 renal, -78.8% (active); in the test with SF-268 CNS it was 1.4% (active); in the test with SF-295 CNS, 37.9%; in the test with SF-539 CNS, -56.1% (active). For the same compound, the growth with M14 melanoma was -78% (active).
Turning to `COc1ccc(/C=C2\CCCC3=C2NC(C)=NC3c2ccc(OC)c(OC)c2)cc1OC` (stereo unspecified), the growth in the test on NCI-H23 lung is 29.1%; with NCI-H226 lung, -22.4% (active); with NCI-H322M lung, 47.4%; with HOP-62 NSCLC it was 32.1%; in the test on NCI-H460 lung it was 0.649% (active); in the test with HOP-92 NSCLC, 30.1%. The growth with NCI-H522 lung is -7.42% (active); with A549/ATCC NSCLC, 18%; in the test with 786-0 renal, 9.19% (active); in the test on COLO 205 colon, -29.8% (active); in the test on DU-145 prostate, 7.29% (active); in the test on K-562 leukemia, 5.92% (active). Moreover, the growth was -0.933% (active) in the test with MALME-3M melanoma; 7.16% (active) with MDA-MB-231 breast; -16.6% (active) in the test on RXF 393 renal; 20% in the test with SF-268 CNS; 3.05% (active) with SF-295 CNS; 17.1% with SF-539 CNS. Further, the growth in the test with UACC-257 melanoma was 20.2%; in the test with M14 melanoma, -42.1% (active).
